Only some compounds are listed: those with a hit (about 19% of all), similar ones and a draw of the others.
IL-1B inflam inh: inflammasome signaling inhibition, IL-1 beta readout | THP-1 LPS/ATP IL-1B secretion, AlphaLISA, 16 h; stronger effect = lower value | activity change, % at 57.5 µM | 360,000 compounds, 4.7% hits | AID 743279; in the data active = activity change below about -50%; inconclusive = mostly about -30% to -49%
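Secreted IL-1B measured by AlphaLISA bead assay after 16 h compound exposure of THP-1 cells; compounds (final up to 57.5 uM) added 1 h before LPS (250 ng/mL) and ATP (1.25 mM) stimulation; lower signal means less secretion.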
TDP1 cell CPT: DT40-hTDP1 cell growth loss with CPT; chicken DT40 Tdp1-/-;hTDP1 cells + 20 nM CPT, ATP luminescence, 48 h; Potency, µM (doses to about 46.2 µM), actives largely listed as inhibitors; 420,000 compounds, 12% hits; note: nearly all actives have a fitted effect of over 55% in size
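Chicken DT40 Tdp1-/- cells complemented with human TDP1, 400 cells/well, exposed to compounds plus 20 nM camptothecin for at least 48 h at 37 C; viability read as ATP content by CellTiter-Glo luminescence.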
HT1080-NT tox: kills 2HG-producing HT-1080-NT fibrosarcoma cells | HT-1080-NT fibrosarcoma viability, CellTiter-Glo ATP luminescence, 48 h | Potency, µM (doses to about 46.1 µM), most hits filed as cytotoxic | 360,000 compounds, 1.6% hits;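 note: NT is the 2HG producing partner of a matched IDH1 knockdown line; nearly all actives have a fitted effect of over 55% in size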
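HT-1080-NT fibrosarcoma cells (2HG-overproducing), 750 cells/well in RPMI with 5% FBS, dosed after 2 h and incubated 48 h at 37C. CellTiter-Glo luminescence normalized to DMSO and no-cell wells; concentration-response curves fitted and classed.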
DT40 TDP1 no CPT: qHTS for Inhibitors of human tyrosyl-DNA phosphodiesterase 1 (TDP1): qHTS in cells in absence of CPT; DT40 Tdp1-/- hTDP1 cells, no CPT, ATP luminescence, 48 h; Potency, µM (titrated, usually from 46.2 µM), hits mostly inhibitors; 420,000 compounds, 15% hits; note: nearly all actives have a fitted effect of over 55% in size
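Cells were dispensed at 400 per well, compounds added by pin tool, plates incubated ≥48 hr at 37 °C, then CellTiter-Glo added for 30 min at room temperature before luminescence reading. Line: DT40 Tdp1-/- complemented with hTDP1; camptothecin omitted.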
HT1080 IDH1KD tx: kills HT-1080 cells with IDH1 knockdown | HT-1080 IDH1 knockdown viability, ATP luminescence, 48 h | Potency, µM (doses to about 46.1 µM), actives largely listed as cytotoxic | 360,000 compounds, 2% hits
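IDH1KD HT-1080 cells, 750/well, RPMI + 5% FBS; compound pinned after 2 h settling; 48 h, 37 °C; CellTiter-Glo luminescence; % activity normalised to DMSO and no-cell wells; curves fitted, classed by r2 and efficacy.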
A number is an active result; . = inactive; ? = inconclusive; / = not tested or not shown; [ ] = dose if it differs, or a comment. Unless noted, calls come from the whole dose curve; as a rule, active = well fitted curve in the direction sought with a large enough effect; inconclusive = small, poorly fitted or top-dose-only effect, or another doubt; inactive = no such curve, though single readings can be large; an effect the other way counts as inactive or inconclusive.

SMILES	IL-1B inflam inh	TDP1 cell CPT	HT1080-NT tox	DT40 TDP1 no CPT	HT1080 IDH1KD tx
COc1ccc(Cl)cc1S(=O)(=O)N1CCC(C(=O)N2CCOCC2)CC1	.	.	.	.	.
Cc1ccc(Sc2c(CO)c(-c3ccccc3)nn2C)cc1	.	1.2µM	0.73µM	0.73µM	1.2µM
COc1cccc(CN(C)C(=O)c2cnn(-c3ncc4c(n3)-c3ccccc3CCC4)c2C)c1	/	18.4µM	/	23.1µM	/
C[C@H](CO)N1C[C@H](C)[C@@H](CN(C)C(=O)Nc2ccccc2F)OCc2cnnn2CCCC1=O	.	.	.	.	.
CC(NC(=O)c1ccco1)c1nc(-c2ccccc2)no1 (centres undefined)	.	.	.	.	.
Fc1ccc(Nc2cncc(-c3ccsc3)c2)cc1Cl	.	16.4µM	.	18.4µM	.
OCCCCNCc1ccc(OCc2ccccc2Cl)cc1	.	?	?	?	?
Cc1ccccc1CN1C(=O)c2ccccc2Sc2ccc(C(=O)NC3CCCC3)cc21	/	16µM	/	?	/
COc1ccc(CN(C)C(=O)C2CC(=O)N(c3ccc4c(c3)OCCO4)C2)c(OC)c1 (centres undefined)	.	20.6µM	.	16.4µM	.
COc1ccc(/C=C/c2c([N+](=O)[O-])c(=O)n(C)c(=O)n2C)c(OC)c1OC	-58.2	.	.	?	.
CCN(CC(=O)NCc1ccc(F)cc1)C(=O)Cc1ccc(OC)cc1	.	.	.	?	.
O=C(CN1CCN(S(=O)(=O)c2ccc(Cl)cc2)CC1)c1ccc(O)c(O)c1	.	12µM	.	8.2µM	.
COc1ccc(OC)c(-c2cc(C(=O)N3CCN(c4ccccc4)CC3)no2)c1	.	?	.	21µM	.
Oc1ccc(Nc2ncnc3scc(-c4ccccc4)c23)cc1	.	?	.	8.2µM	.
Cc1cc(C)c2c(=O)n(CC(=O)Nc3ccc(Cl)cc3)sc2n1	.	4.11µM	.	2.59µM	?
O=c1cc(-c2ccc(O)cc2)oc2c(-c3c(O)cc(O)c4c(=O)cc(-c5ccc(O)cc5)oc34)c(O)cc(O)c12	.	.	.	.	.
CC(C(=O)NCc1ccccc1)n1c(CSCCOc2ccccc2)nc2ccccc21 (centres undefined)	.	?	.	?	.
COc1ccc(Br)cc1C1CC(=O)C(C)C(c2cc(Br)ccc2OC)N1 (centres undefined)	.	.	.	.	.
COc1ccc(C(C)C)cc1-c1cccc2nncn12	.	.	?	?	.
COc1ccc(Nc2ncc(C(=O)Nc3ccc(F)cc3F)c3ccccc23)cc1	/	13µM	/	18µM	/
O=c1c2c3c(sc2nnn1Cc1ccc(Br)cc1)CCCC3	/	.	/	?	/
O=S(=O)(NCc1nnnn1-c1ccc(F)cc1)c1ccc(F)cc1	.	.	.	.	.
O=C(NCCc1ccccc1)c1ccc(Cn2c(SCc3cccc(F)c3)nc3cccnc32)cc1	/	7.31µM	/	14.6µM	/
CCN(CC)c1ccc(/C=N/NC(=S)NCc2ccc(OC)cc2)cc1	?	.	.	?	.
CCOC(=O)C1CCCN(C(=O)c2cc(OC)ccc2Br)CC1 (centres undefined)	.	?	.	.	.
SMILES	IL-1B inflam inh	TDP1 cell CPT	HT1080-NT tox	DT40 TDP1 no CPT	HT1080 IDH1KD tx
COC(=O)C1=C(C)NC(=O)/C1=C\c1cc(C)n(-c2ccccc2)c1C	?	?	.	?	.
Cc1ccc(C2(C)NC(=O)N(CC(=O)NCc3ccccc3Cl)C2=O)cc1 (centres undefined)	.	.	.	.	.
CCNC(=O)COC(=O)c1ccc(NS(=O)(=O)c2ccc3c(c2)OCCO3)cc1	.	.	.	.	.
Cc1ccc(CNC(=O)c2[nH]c(C(F)(F)F)nc2-c2ccccc2)cc1	.	?	?	20.6µM	.
CCN1CCCC1CNC(=O)c1cnn(-c2nccc(-c3ccco3)n2)c1C1CC1 (centres undefined)	/	.	/	.	/
Cc1noc(C)c1C(=O)N1CCC2(CC1)CN(c1cccc(-c3ccccc3)c1)C2	/	?	/	21µM	/
CCCNC(=O)C(Cc1ccc(Cl)cc1)NC(=O)c1ccc(C#N)cc1 (centres undefined)	.	.	.	?	.
Cc1ccc(-n2nc(C)c3c(C)c(CCC(=O)NCC4CCCO4)c(=O)n(C)c32)cc1 (centres undefined)	.	?	.	23µM	.
CCOc1ccc(CCNC(=O)Cn2ccc3cc(S(=O)(=O)N4CCCC4)ccc32)cc1	.	?	.	?	.
COc1cc2c(cc1OC)-c1cc3ccc(OC)c(OC)c3c[n+]1CC2	.	5.17µM	.	5.17µM	.
O=C(Nc1ccc2nc(SCc3ccccc3)sc2c1)c1ccccc1F	/	16µM	/	13µM	/
COC(=O)N/N=C(\C)c1ccccc1Br	.	.	.	.	.
CCCc1ccc(OCc2ccc(C(=O)NN)o2)c(OC)c1	.	.	?	23µM	.
CCc1c(C)sc2c1CCN(C(=O)Nc1cc(Cl)c(OC)cc1OC)C2c1ccccc1 (centres undefined)	/	?	/	26µM	/
CCCOc1ccc(N2C(=O)CC(NCC(=O)OCC)C2=O)cc1 (centres undefined)	.	.	.	.	.
CN1C(=O)c2ccccc2Sc2ccc(NC(=O)Cc3c(F)cccc3Cl)cc21	/	13µM	/	7.3µM	/
COc1ccc(NC(=S)Nc2cc(-c3ccccc3)[nH]n2)cc1Cl	?	22µM	13µM	?	?
CCCCc1c(O)nc(SCC(=O)NCCc2ccc(OC)c(OC)c2)[nH]c1=O	.	.	.	.	.
Cn1cnc2nc(Cl)nc(Cl)c21	-93	1.6µM	?	1.2µM	?
Cc1cccc(N2CCN(C3=NC(=O)/C(=C\c4cn[nH]c4-c4ccccc4)S3)CC2)c1	.	6.51µM	.	2.06µM	.
CCn1c(SCC(=O)Nc2oc(-c3ccccc3)c(-c3ccccc3)c2C#N)nnc1-c1ccncc1	.	13µM	.	?	.

High-throughput results as filed in PubChem.
